Data on 38 compounds can be found in PubChem BioAssay (EPA / NIEHS).

Where “and” joins values, the source holds several entries; their conditions need not be identical. Identical values can stand only once. Results filed as inconclusive are left out. The source holds several records for some structures; these can differ, active in one and inactive in another. Calls of active or inactive are those of the source. Rule for the calls: active = hit-call score of the fitted dose curve at least 0.9, where 1 is the maximum; inconclusive = response in the unintended direction; inactive = score below 0.9.

One may read the AC50 as the concentration giving half of the maximal activity seen.

A short description of the experiment: TOX21_p53_BLA_p2_viability: Viability Assessment in the Tox21 HCT-116 p53 Agonism Beta-lactamase Assay, Phase 2 (AID 2283591).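 Note: compound exposure lasted 16 h at 37 °C; actives lower the ATP signal meaning cytotoxicity.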 From the text:
TOX21_p53_BLA_p2 is a cell-based, single-readout assay that uses HCT116, a human intestinal cell line, […] in a 1536-well plate.TOX21_p53_BLA_p2_viability is an assay readout measuring cellular ATP content and detected with CellTiter-Glo Luciferase-coupled ATP quantitation.TOX21_p53_BLA_p2_viability used a type of viability reporter where loss-of-signal activity can be used to understand changes in the cell viability. Furthermore, this assay endpoint can be referred to as a secondary readout, because this assay has produced multiple assay endpoints where this one serves a viability function. To generalize the intended target to other relatable targets, this assay endpoint is annotated to the cell cycle intended target family, where the subfamily is cytotoxicity.
Thawing Method: Place 14 mL of pre-warmed thaw medium into a 15 mL of conical tub. Remove the vial of cells to be thawed from liquid nitrogen and thaw rapidly by placing at 37C in a water bath with gentle agitation for 1-2 minutes. Decontaminate the vial by wiping with 70% ethanol before opening in a biological safety cabinet. Transfer the vial contents drop-wise into 14 mL of thaw medium in a sterile 15-mL conical tub. Centrifuge cells at 900 rpm for 4 minutes and resuspend in thaw medium. Transfer contents to the T75 tissue culture flask containing Thaw Medium and place flask in a humidified 37C/5% CO2 incubator. Switch to growth medium at first passage.Propagation Method: Aspirate medium, rinse once in DPBS, add 0.25% Trypsin/EDTA and swirl to coat the cell evenly. Add an equal volume of Growth Medium to inactivate Trypsin after 2-3 minutes incubation at 37C. Centrifuge cells at 900 rpm for 4 minutes and resuspend in growth medium. Cell should be passage or fed at least twice a week.Assay Protocol: Harvest cells from culture in growth medium and resuspend in assay medium. 2.2 Dispense 4000 cells/5 uL/well into 1536-well black/clear bottom plates using a Multidrop dispenser. After the cells were incubated at 37C for 5 hours, 23 nL of compounds dissolved in DMSO were transferred to the assay plate by a PinTool resulting in a 217-fold dilution. Incubate the plates for 16 hours at 37C, 5% CO2. Add 1 uL of 6X LiveBLAzer FRET B/G (CCF4-AM) Substrate Mixture to each well using a BioRAPTR dispenser and incubate the plates at room temperature for 2 hours. Measure fluorescence intensity at 460 and 530 nm emission and 405 nm excitation by an Envision detector. Data is expressed as the ratio of 460nm/530nm emissions. Add 4 uL of Cell-titer Glo to each well using BioRAPTR and incubate the plates at room temperature for […]. For cell viability readout that measures cytotoxicity, 4 ul/well of CellTiter-Glo reagent was added into the assay plates using a Flying Reagent Dispenser. After 30 min incubation at room temperature, the luminescence intensity in the plates was measured using a ViewLux plate reader.
`C1CCC(NC2CCCCC2)CC1`: the outcome was inactive.
For the compound `CCOC(=O)/C=C(C)/C=C/C[C@@H](C)CCCC(C)C`, the compound was classed as inactive.
Take `CC(C)(C)CC(C)(C)c1ccc(O)cc1`: the AC50 is 64.5 µM (active) and 42.4 µM (active).
Regarding `O=C(CCl)CCl`, the compound was called inactive.
As for `O=S(=O)(c1ccc(Cl)cc1)c1ccc(Cl)cc1`, the compound was called inactive.
On the same count and under the same terms, the result for `COP(=S)(OC)Oc1ccc(Sc2ccc(OP(=S)(OC)OC)cc2)cc1` reads “inactive”.
Regarding `COc1ccc(C=O)cc1OC`, the compound was called inactive.
For the compound `COP(=O)(OC)OC`, the outcome was inactive.
In the case of `O=C/C=C/c1ccccc1`, the result was inactive.
On to `CCOC(=O)Nc1cccc(OC(=O)Nc2ccccc2)c1`, for which the call was inactive.
For `COP(=S)(OC)Oc1cc(Cl)c(Br)cc1Cl`, the result was inactive.
For `CC(C)c1cccc(C(C)C)c1O`, the call was inactive.
Take `O=C(OC1CCCCC1)c1ccccc1C(=O)OC1CCCCC1`: the outcome was inactive.
For `CCCCCCCCCCCCCCCC[n+]1ccccc1`, the AC50 is 48.8 µM (active) and 69.6 µM (active); the call was inactive.
`Nc1ccc(-c2ccc(N)c(Cl)c2)cc1Cl`: the call was inactive.
Regarding `ClCC(Cl)CCl`, the result was inactive.
Still for that read-out and setting: the result for `CC(C)OC(=S)S` reads “inactive”.
With `NC(=O)CF`, the compound was classed as inactive.
The same measure, in the same setting: the result for `CCCCCCCCCl` reads “inactive”; that for `c1cc[c]([Hg][c]2ccccc2)cc1`, “inactive”; that for `N#CN=C(N)N`, “inactive”.
For the compound `CC12CC1(C)C(=O)N(c1cc(Cl)cc(Cl)c1)C2=O` (stereo not given), the result was inactive.
In the case of `CCN1CCC2(CC1)COc1cc3c(cc12)N(C(=O)c1ccc(-c2ccc(-c4nnc(C)o4)cc2C)cc1)CC3`, the half-maximal activity concentration (AC50) is 54.7 µM (active).
For `COP(=S)(OC)Oc1cc(Cl)c(Cl)cc1Cl`, the result was inactive.
As to `NNC(=S)NN`, the outcome was inactive.
Regarding `C=CC#N`, the compound was classed as inactive.
As for `CC(C)(OO)c1ccccc1`, the result was inactive.
Regarding `COc1ccc(C=O)cc1`, the result was inactive.
Regarding `CC(C)OC(=O)Nc1ccccc1`, the outcome was inactive.
Regarding `Nc1ncc([N+](=O)[O-])s1`, the result was inactive.
For the compound `Cl/C=C\C[N+]12CN3CN(CN(C3)C1)C2`, the compound was classed as inactive.
As to `CC(C)(c1ccc(OCC2CO2)cc1)c1ccc(OCC2CO2)cc1` (stereo not given), the call was inactive and the AC50 is 68.3 µM (active).
As to `CC(=O)c1cc(C(C)(C)C)cc2c1CCC2(C)C`, the call was inactive.
As for `CCC[CH2][Sn]([Cl])([Cl])[Cl]`, the outcome was inactive.
The same measure, in the same setting: the result for `CCNc1nc(NC(C)(C)C)nc(SC)n1` reads “inactive”; that for `C[C@]12CCC(=O)C[C@@H]1CC[C@@H]1[C@@H]2CC[C@]2(C)[C@@H](O)CC[C@@H]12`, “inactive”.
As for `ClC1=C(Cl)[C@]2(Cl)[C@H]3[C@H]([C@H]4C=C[C@H]3C4)[C@@]1(Cl)C2(Cl)Cl`, the result was inactive.
As to `Cc1cc(=O)[nH]o1`, the outcome was inactive.
